Assay outcomes deposited in PubChem BioAssay by National Center for Advancing Translational Sciences (NCATS).
This is one part of a sample in which hits are shown more often than they occur.
LmPK inhibitor: blocks Leishmania mexicana pyruvate kinase activity | Q27686 | purified LmPK, Kinase-Glo ATP luminescence, 1 h | Potency, µM (doses to about 57.5 µM), inactives show at the highest dose activity change, negative = inhibition, most hits filed as inhibitors | hit rate 0.37% among 290,000 | AID 1721; active = well fitted curve in the direction sought with a large enough effect; an effect the other way counts as inactive or inconclusive; note: potency is the fitted concentration of half-maximal effect; % is set by controls: 0 for no effect and ±100 for the full control effect
Target sequence (Q27686 whole entry, looked up): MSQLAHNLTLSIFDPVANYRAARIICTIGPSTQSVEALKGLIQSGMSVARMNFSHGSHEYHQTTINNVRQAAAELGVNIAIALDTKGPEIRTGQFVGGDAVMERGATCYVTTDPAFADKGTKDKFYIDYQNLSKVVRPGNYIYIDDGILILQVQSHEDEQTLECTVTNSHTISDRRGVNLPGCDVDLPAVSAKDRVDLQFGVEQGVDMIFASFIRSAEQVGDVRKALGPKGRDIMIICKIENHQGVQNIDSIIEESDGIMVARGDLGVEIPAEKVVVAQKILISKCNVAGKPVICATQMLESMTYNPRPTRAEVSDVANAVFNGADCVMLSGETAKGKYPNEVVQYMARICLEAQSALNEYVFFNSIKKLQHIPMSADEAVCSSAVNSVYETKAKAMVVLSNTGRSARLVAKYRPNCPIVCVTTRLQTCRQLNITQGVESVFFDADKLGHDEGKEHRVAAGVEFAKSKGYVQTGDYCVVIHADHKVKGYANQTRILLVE
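Purified LmPK (0.1 nM) converted ADP (0.1 mM) to ATP with PEP (0.5 mM) in imidazole buffer pH 7.2 with KCl and MgCl2, 1 h at room temperature. ATP was read by Kinase-Glo luminescence; data normalized to uninhibited and no-enzyme controls.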
SARS PLP yeast: SARS-CoV PLP inhibition in yeast | S. cerevisiae expressing SARS-CoV PLpro, growth rescue | Potency, µM (highest dose often 32.9 µM), without a hit: at the highest dose activity, positive = growth rescue, hits mostly activators | hit rate 0.19% among 330,000 | AID 485353; note: potency is the fitted concentration of half-maximal effect; 0% is about no effect; nearly all actives have a fitted effect of over 55% in size
Cycloheximide cs: counter-screen hit for Shiga toxin inhibitors, cycloheximide; hit rate 12% among 300,000; max response, %; cell reporter, cycloheximide protein synthesis inhibition counterscreen; in the data active = max response mostly above about 13%, no sharp cut-off; inactive = mostly below about 14%; note: read at 38.3 µM for the half of the compounds with a filed dose; 0% is about no effect
NS1 function inh: influenza NS1 inhibition; Potency, µM (top dose mostly 46.1 µM), inactives show at the highest dose activity, positive = more growth; AID 2326; hit rate 0.4% among 270,000; note: potency is the fitted concentration of half-maximal effect; actives are rising curves; nearly all actives have a fitted effect of over 50% in size
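Compounds were scored for reversing the slow growth caused by influenza A NS1 in S. cerevisiae, measured by optical density at 600 nm. Assay medium contained 2% galactose at pH 6.0; NS1-free yeast of the same strain were the positive control.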
Shiga toxin inh: inhibitors of Shiga toxin in Vero cells; Vero cells, Shiga toxin protein synthesis inhibition reporter; inhibition, % at 38.7 µM; hit rate 9.2% among 290,000; in the data active = inhibition mostly above about 28%, no sharp cut-off; inactive = mostly below about 43%; note: 0% is about no effect
TbPYK inhibitor: blocks Trypanosoma brucei pyruvate kinase. Q57TT1. hit rate 0.12% among 410,000. AID 624173. TbPYK enzyme, Kinase-Glo Plus ATP luminescence, 45 min. Potency, µM (doses to about 76.8 µM), inactives show at the top dose activity, negative = inhibition, usual class: inhibitors; active = well fitted curve in the direction sought with a large enough effect; an effect the other way counts as inactive or inconclusive; note: potency is the fitted concentration of half-maximal effect; % is set by controls: 0 for no effect and ±100 for the full control effect; nearly all actives have a fitted effect of over 50% in size
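Activity of T. brucei pyruvate kinase was followed by Kinase-Glo Plus luminescence after the enzyme reacted 45 min at room temperature with 130 uM ADP (final) and substrate. Test compounds were added before ADP at multiple concentrations.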
* hit, by the source's call; / = no result shown; [ ] = remark or other dose. Unless noted, calls come from the whole dose curve.

SMILES	LmPK inhibitor	SARS PLP yeast	Cycloheximide cs	NS1 function inh	Shiga toxin inh	TbPYK inhibitor
CN(C)S(=O)(=O)NCCNc1ccc(C(F)(F)F)cc1[N+](=O)[O-]	5%	0%	12*	5%	9	-23%
CN(C)c1ccc(C(=O)OCc2ccc(Br)cc2)cc1	0%	-18%	16	-12%	67*	1%
Cc1ccc(C)c(NC(=O)/C(C#N)=C/c2ccc[nH]2)c1	-14%	-3%	33*	-14%	11	0%
COc1ccccc1CNC(=O)C(NS(=O)(=O)c1cccc2nsnc12)C(C)C (centres undefined)	-3%	1%	8	-2%	-5	-5%
O=C(CNC(=O)c1ccc(Cl)cc1)OCc1cc(=O)n2ccsc2n1	/	/	/	/	/	-5%
CCOC(=O)C1CCCN(C(=O)c2cc3c(C)nc4ccccc4c3o2)C1 (centres undefined)	1%	-1%	-2	-38%	-4	4%
COc1ccc(Cn2c(=O)[nH]c3cc(C(=O)NC4CCCC4)ccc3c2=O)cc1	-1%	0%	-4	/	-8	1%
COc1ccc(COc2ccc3c(C)cc(=O)oc3c2)cc1	-8%	0%	67*	-3%	134*	3%
COc1cc2c(cc1OC)[C@@H](Cc1cc(OC)c(OC)c(OC)c1)[N@+](C)(CCCOC(=O)CC/C=C/CCC(=O)OCCC[N@+]1(C)CCc3cc(OC)c(OC)cc3[C@H]1Cc1cc(OC)c(OC)c(OC)c1)CC2	/	/	/	/	/	-1%
COc1cccc(C(=O)N2CCc3c([nH]c4ccccc34)C2c2ccc(SC)cc2)c1 (centres undefined)	/	/	/	/	/	2%
O=[N+]([O-])c1ccc(COc2cccc(CN3CCOCC3)c2)cc1	/	/	/	/	/	0%
Cc1cccc(-n2c(O)c(/C=C/C=Nc3ccccc3)c(=O)[nH]c2=O)c1	-1%	0%	-3	4%	-5	-1%
Cc1ccc(-n2c(C)cc(/C=C3\NC(=O)NC3=O)c2C)c(C)c1	-2%	-4%	13	-2%	1	-18%
CC(=O)c1sc(N/N=C\c2ccccc2O)nc1C	0%	0%	30*	-3%	40	-14%
Cc1nn(-c2ccccc2)c(C)c1Cc1ccc(O)cc1	-3%	-5%	26*	-10%	77*	5%
CC(C)(C)C(=O)CP(=O)(O)O	/	/	/	-1%	/	/
COc1ccc2c(c1)CC/C2=N\OC(=O)c1cccc(C)c1	-11%	-40%	52*	-35%	139*	-9%
C[C@@H]1CN([C@@H](C)CO)C(=O)c2cc(Br)cnc2O[C@@H]1CN(C)C(=O)CN(C)C	/	/	/	/	/	1%
Cc1ccc(S(=O)(=O)N2CCOCC2)cc1C(=O)NC(C)CCc1ccccc1 (centres undefined)	/	8%	/	/	/	1%
Cc1nc(-c2ccc(Cl)cc2)sc1C(=O)NNC(=O)C(C)C	-2%	-2%	8	-4%	-10	-10%
O=C(O)c1cccc(-c2ccc(/C=N/Nc3ccc([N+](=O)[O-])cc3)o2)c1	0%	0%	17*	2%	54	-3%
CC(=O)Nc1ccc(NC(=O)c2cc(-c3ccc(C)cc3O)n[nH]2)cc1	9%	1%	3	9%	27	10%
CCCN(Cc1ccccc1)C(=S)Nc1ccc(OCC)cc1	5%	-1%	19*	/	25	0%
CCc1ccc(/C(C)=N/NC(=O)c2c[nH]c3ccccc23)s1	-4%	-6%	18*	7%	19	2%
Nn1c(SCc2ccccc2)nc2c(cnn2-c2ccccc2)c1=O	-3%	-1%	23*	-8%	76*	2%
CCCn1nnc(NC(=O)c2ccc3ccccc3c2)n1	-1%	3%	44*	/	143*	0%
CCc1sc(C(=O)Nc2cccnc2)cc1Br	-5%	-13%	30*	-70%	47*	-4%
COc1cc(C(C)=O)ccc1OCc1cc(C(=O)N2CCSCC2)no1	3%	/	18	1%	8	0%
Cc1ccc(Oc2cc(-n3nc(C)cc3C)ncn2)cc1	-17%	-9%	17*	-13%	59*	-4%
CCn1cnc2sc(C(=O)Oc3ccc(Br)cc3)c(C)c2c1=O	-4%	-3%	30*	/	64*	6%
